Assay results: PubChem BioAssay (NCATS)
Unmarked numbers belong to inactive results. Activity calls are given as the source filed them. No stated cut-off is given here; in the data, active means potency below about 10 µM; inactive means the rest.

Target: Lysosomal acid glucosylceramidase (Homo sapiens) (UniProt P04062)
Assay: Glucocerebrosidase-p2 (AID 348)
Conditions: purified GBA, blue fluorogenic substrate, 40 min
Summary of the method: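 Normal human glucocerebrosidase (0.2 nM) with blue fluorogenic substrate (80 uM final) in citrate/phosphate pH 5.9 with 10mM sodium taurocholate, 0.01% tween-20; 40 min RT, NaOH/glycine stop; fluorescence Ex 365/Em 440; AC50 from a titration from 0.6 nM upwards.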
Potency means the concentration at half of the fitted maximal effect.

Sequence of Lysosomal acid glucosylceramidase (Homo sapiens) (P04062 whole entry, looked up): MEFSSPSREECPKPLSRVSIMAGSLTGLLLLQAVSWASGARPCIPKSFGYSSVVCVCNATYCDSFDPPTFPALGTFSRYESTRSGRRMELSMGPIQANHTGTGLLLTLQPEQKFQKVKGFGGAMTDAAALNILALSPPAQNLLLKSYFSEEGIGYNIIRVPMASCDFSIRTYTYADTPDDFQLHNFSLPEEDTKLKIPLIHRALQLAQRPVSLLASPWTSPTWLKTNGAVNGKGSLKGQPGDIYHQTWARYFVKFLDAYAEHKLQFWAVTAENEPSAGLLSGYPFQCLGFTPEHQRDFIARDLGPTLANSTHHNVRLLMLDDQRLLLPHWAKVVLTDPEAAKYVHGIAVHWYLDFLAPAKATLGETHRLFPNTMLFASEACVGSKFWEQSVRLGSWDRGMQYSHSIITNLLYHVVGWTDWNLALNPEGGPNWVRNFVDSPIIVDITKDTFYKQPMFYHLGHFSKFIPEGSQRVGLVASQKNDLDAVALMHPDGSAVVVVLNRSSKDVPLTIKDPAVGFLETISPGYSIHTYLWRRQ

Compound | Potency
CC(=O)NCCNc1nc(-c2cccc(NS(C)(=O)=O)c2)nc2ccccc12 | > 11.4 µM
Cc1noc(C)c1-c1nccc(NCCN2CCOCC2)n1 | > 11.4 µM
Cc1cnc(CNc2ccnc(-c3cccc(NS(C)(=O)=O)c3)n2)cn1 | > 11.4 µM
CN(C)C(=O)c1ccc(-c2cncnc2-n2ccnc2)cc1 | > 11.4 µM
COc1ccccc1-c1cc(NCc2cnc(C)cn2)ncn1 | > 11.4 µM
CNc1nc(-c2cccc(C#N)c2)nc2ccccc12 | > 11.4 µM
COc1ccc2[nH]cc(CCNc3nc(-c4ccc(N(C)C)cc4)nc4ccccc34)c2c1 | 0.554 µM (active)
COCCNc1nc(-c2c(C)noc2C)nc2ccccc12 | > 11.4 µM
CN(C)C(=O)c1ccc(-c2ccc3ncnc(N4CCOCC4)c3c2)cc1 | > 11.4 µM
COc1cccc(Cn2c(=O)c(-c3ccc(F)cc3)nc3cncnc32)c1 | > 11.4 µM
Cc1noc(C)c1-c1nc(NC2CC2)c2ccccc2n1 | > 11.4 µM
COc1cccc(Nc2ncc3ncc(=O)n(C[C@H]4CCCO4)c3n2)c1 | > 11.4 µM
Cn1cc(-c2nc3cncnc3n(C3CC3)c2=O)c2ccccc21 | > 11.4 µM
COc1ccc(-c2nc3cnc(OCc4ccccc4)nc3n(CCC#N)c2=O)cc1 | > 11.4 µM
Cn1cc(-c2nc3cncnc3n(Cc3ccccc3Cl)c2=O)c2ccccc21 | > 11.4 µM
COc1cccc(-c2cc(NCc3cnc(C)cn3)ncn2)c1 | > 11.4 µM
CC(=O)NCCNc1nc(-c2ccccc2C)nc2ccccc12 | > 11.4 µM

Compound | Potency
COc1ccc(Oc2ncc3nc(-c4ccc(F)cc4)c(=O)n(Cc4cccs4)c3n2)cc1 | > 11.4 µM
COc1ccc2[nH]cc(CCNc3ncncc3-c3cccnc3)c2c1 | > 11.4 µM
CS(=O)(=O)Nc1cccc(-c2cc(Nc3ccccc3)ncn2)c1 | > 11.4 µM
COc1ccccc1CNc1cc(-c2ccccc2OC)ncn1 | > 11.4 µM
CN(C)C(=O)c1ccc(-c2nccc(-n3ccnc3)n2)cc1 | > 11.4 µM
Cc1cnc(CNc2cc(-c3ccccc3Cl)ncn2)cn1 | > 11.4 µM
CN(Cc1ccco1)c1cc(-c2cccc(C#N)c2)ncn1 | > 11.4 µM
Cc1ccccc1-c1nc(N(C)C)c2ccccc2n1 | > 11.4 µM
Cc1noc(C)c1-c1nccc(NCc2ccccc2)n1 | > 2.29 µM
Cc1cnc(CNc2cc(-c3ccccc3C(F)(F)F)ncn2)cn1 | > 11.4 µM
CN(C)C(=O)c1ccc(-c2ccc3ncnc(N4CCNCC4)c3c2)cc1 | > 11.4 µM
COc1cccc(-c2cc(NCc3cccnc3)ncn2)c1 | > 11.4 µM
COc1ccc2[nH]cc(CCNc3ccnc(-c4ccc5c(c4)OCO5)n3)c2c1 | 7.76 µM (active)
COc1cccc(-c2cncnc2NCc2cnc(C)cn2)c1 | > 11.4 µM
COc1ccccc1-c1nc(NCCN2CCOCC2)c2ccccc2n1 | > 11.4 µM
Cc1cnc(CNc2cc(-c3ccccc3C)ncn2)cn1 | > 11.4 µM
